Test results: PubChem BioAssay (Tox21)
Results filed as inconclusive are left out. The source made the active and inactive calls. Unless noted, calls follow the shape of the dose curve; as a rule, active = well fitted curve in the direction sought with a large enough effect in the repeat runs; inconclusive = weak or mixed curves; inactive = no such curve, though single readings can be large; an effect the other way counts as inactive or inconclusive.

Columns and labels:
[1] = molecular target: Retinoic acid receptor RXR-alpha (Homo sapiens) (UniProt P19793); test: qHTS assay to identify small molecule agonists of the RXR signaling pathway (AID 1159527; calls by dose curve; also: nearly all actives have a fitted effect of over 35% in size)
Summary of the method: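 16 hr incubation of compound-treated RXR-alpha-UAS-bla HEK 293T cells (2% charcoal-stripped FBS, 37 C) preceded a 2 hr room-temperature LiveBLAzer FRET substrate step and blue/green fluorescence measurement.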

[2] = qHTS assay to identify small molecule agonists of the RXR signaling pathway - cell viability counter screen (AID 1159529);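 also: HEK 293T cells carrying an RXR-alpha UAS beta-lactamase reporter; series mostly up to about 77 µM; nearly all actives have a fitted effect of over 50% in size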
Summary of the method: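 In this parallel viability measure, GeneBLAzer RXR-alpha HEK 293T cells (2% charcoal-stripped FBS) were given a 5 hr preincubation, treated with compounds 16 hr at 37 C, and read by CellTiter-Glo luminescence.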

[3] = qHTS assay to identify small molecule antagonists of the retinoid acid receptor (RAR) signaling pathway - cell viability counter screen (AID 1159551); also: nearly all actives have a fitted effect of over 35% in size
Summary of the method: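 Cytotoxicity counter screen: ATP content quantified by CellTiter-Glo luminescence in C3RL4 cells treated 6 hr at 37 C with compound and retinol (1 uM final). Cells plated at 1,000/well and cultured overnight before dosing.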

[4] = qHTS assay to identify small molecule antagonists of the retinoic acid receptor (RAR) signaling pathway (AID 1159552; also: nearly all actives have a fitted effect of over 50% in size)
Summary of the method: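 C3RL4 RARE-luc cells, overnight plating; retinol 1 uM final added right after compound; 6 hr 37 C; luciferase read at 30 min RT.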

[5] = qHTS assay to identify small molecule agonists of the retinoic acid receptor (RAR) signaling pathway (AID 1159553)
Summary of the method: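 Luminescence was measured 30 min after luciferase reagent addition at room temperature. Before that, C3RL4 reporter cells (1,000 per well, plated overnight) were treated with compound for 6 hr at 37 C and 5% CO2.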

[6] = qHTS assay to identify small molecule antagonists of the estrogen related receptor (ERR) signaling pathway from Tox21 library - cell viability counter screen (AID 1224834); also: nearly all actives have a fitted effect of over 30% in size
Summary of the method: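 CellTiter-Fluor fluorescence, read after 30 min at 37 C, measures viability of ERR cells. Cells plated at 2,000/well and incubated 6 h before pin-tool compound addition, then exposed 17.5 hours at 37 C.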

[7] = qHTS assay to identify small molecule agonists of the constitutive androstane receptor (CAR) signaling pathway - cell viability counter screen (AID 1224836); also: series mostly up to about 92 µM; nearly all actives have a fitted effect of over 45% in size
Summary of the method: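 Using CellTiter-Fluor, viability of HepG2 cells harbouring hCAR and CYP2B6-2.2kb was measured following 23 h incubation with a 15-concentration compound series plus PK11195 (0.75 uM final).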

[8] = qHTS assay to identify small molecule antagonists of the constitutive androstane receptor (CAR) signaling pathway - cell viability counter screen (AID 1224837); also: series mostly up to about 92 µM; nearly all actives have a fitted effect of over 45% in size
Summary of the method: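 Cytotoxicity counter-screen: CellTiter-Fluor fluorescence after 23 h compound exposure (15-point qHTS) in double-stable HepG2-CYP2B6-hCAR cells, with 50 nM CITCO added.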

[9] = molecular target: Nuclear receptor subfamily 1 group I member 3 (Homo sapiens) (UniProt Q14994); test: qHTS assay to identify small molecule antagonists of the constitutive androstane receptor (CAR) signaling pathway (AID 1224838);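 also: HepG2 cells stably expressing hCAR with CYP2B6 luciferase reporter stimulated by CITCO; nearly all actives have a fitted effect of over 40% in size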
Summary of the method: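 Antagonism measured as luciferase signal (ONE-Glo, 30 min, room temperature) in CAR-stimulated cells: HepG2-CYP2B6-hCAR double-stable line exposed 24 hr at 37 C to compound in a 15-point series plus 50 nM CITCO.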

[10] = molecular target: Nuclear receptor subfamily 1 group I member 3 (Homo sapiens) (UniProt Q14994); test: qHTS assay to identify small molecule agonists of the constitutive androstane receptor (CAR) signaling pathway (AID 1224839);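 also: HepG2 cells stably carrying human CAR and a CYP2B6 luciferase reporter; series mostly up to about 92 µM; nearly all actives have a fitted effect of over 15% in size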
Summary of the method: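 Double-stable HepG2 cells (hCAR, CYP2B6-2.2kb) seeded 4 h before compound addition. Exposure 24 h with 0.75 uM PK11195 final. Luciferase detected by ONE-Glo.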

[11] = qHTS assay to identify small molecule antagonists of the estrogen related receptor signaling pathway with the pleiotropic PPARgamma coactivator (PGC) from Tox21 10K library - cell viability counter screen (AID 1224840; active = well fitted cell-killing curve with a large enough effect in the repeat runs, not every such curve was filed as active; also: nearly all actives have a fitted effect of over 40% in size)
Summary of the method: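 Counter-screen for cytotoxicity: after 17.5 h compound exposure at 37 C, CellTiter-Fluor reagent added to PGC/ERR cells for 30 min and fluorescence read. Cells were seeded at 2,000 per well 6 h before dosing.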

[12] = qHTS assay to identify small molecule antagonists of the estrogen related receptor signaling pathway with the pleiotropic PPARgamma coactivator (PGC) from Tox21 10K library (AID 1224841; call rule not given here; also: series mostly up to about 92 µM; actives are mostly falling curves and most rising ones were filed inactive; nearly all actives have a fitted effect of over 50% in size)
Summary of the method: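 Luminescence (One-Glo, 30 min at room temperature) after 18 h compound treatment at 37 C of PGC/ERR reporter cells plated at 2,000 cells/well and settled 6 h beforehand.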

[13] = qHTS assay to identify small molecule agonists of the estrogen related receptor signaling pathway with the pleiotropic PPARgamma coactivator (PGC) from Tox21 10K library (AID 1224842); also: nearly all actives have a fitted effect of over 15% in size
Summary of the method: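 PGC/ERR reporter cell line, 2,000 cells per well, incubated 6 h at 37 C before 23 nL compound in DMSO was added. After 18 h at 37 C, One-Glo luminescence read following 30 min at room temperature.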

[14] = qHTS assay to identify small molecule antagonists of the estrogen related receptor (ERR) signaling pathway - cell viability counter screen (AID 1224818);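 also: series mostly up to about 46 µM; viability measured after 17.5 h of compound exposure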
Summary of the method: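 Cytotoxicity counter screen: fluorescence from CellTiter-Fluor, added after 17.5 h compound exposure at 37 C and read 30 min later. ERR cell line seeded at 2,000 cells/well, preincubated 6 h before dosing.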

[15] = qHTS assay to identify small molecule antagonists of the estrogen related receptor signaling pathway with the pleiotropic PPARgamma coactivator (PGC) cell viability counter screen (AID 1224822; also: series mostly up to about 46 µM)
Summary of the method: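 Viability counter-screen read by fluorescence intensity after 30 min with CellTiter-Fluor at 37 C; PGC/ERR reporter cells were exposed to compounds for 17.5 h at 37 C following a 6 h preincubation.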

[16] = molecular target: Luciferin 4-monooxygenase (Photinus pyralis) (UniProt P08659); test: qHTS assay to identify small molecule inhibitors of firefly luciferase (AID 1224835); also: series mostly up to about 120 µM; nearly all actives have a fitted effect of over 25% in size
Summary of the method: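 Biochemical qHTS: compounds run as interplate titrations against purified firefly enzyme, with D-luciferin and ATP each at its KM concentration. Light output recorded by CCD imaging.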

Measured: Potency

Retinoic acid receptor RXR-alpha (Homo sapiens), sequence (P19793 whole entry, looked up): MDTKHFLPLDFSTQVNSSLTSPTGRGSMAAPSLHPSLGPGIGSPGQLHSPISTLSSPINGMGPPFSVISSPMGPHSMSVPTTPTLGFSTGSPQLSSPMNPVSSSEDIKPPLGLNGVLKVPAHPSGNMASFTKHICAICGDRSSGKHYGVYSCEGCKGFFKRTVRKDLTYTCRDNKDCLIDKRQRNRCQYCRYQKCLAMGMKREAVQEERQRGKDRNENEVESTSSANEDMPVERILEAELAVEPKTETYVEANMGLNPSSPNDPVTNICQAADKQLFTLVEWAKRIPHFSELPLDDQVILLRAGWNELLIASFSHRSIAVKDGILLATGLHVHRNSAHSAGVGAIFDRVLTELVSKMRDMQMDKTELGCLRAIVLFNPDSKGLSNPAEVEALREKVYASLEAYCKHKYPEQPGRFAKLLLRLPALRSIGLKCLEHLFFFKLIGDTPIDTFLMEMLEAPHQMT
Luciferin 4-monooxygenase (Photinus pyralis), sequence (P08659 whole entry, looked up): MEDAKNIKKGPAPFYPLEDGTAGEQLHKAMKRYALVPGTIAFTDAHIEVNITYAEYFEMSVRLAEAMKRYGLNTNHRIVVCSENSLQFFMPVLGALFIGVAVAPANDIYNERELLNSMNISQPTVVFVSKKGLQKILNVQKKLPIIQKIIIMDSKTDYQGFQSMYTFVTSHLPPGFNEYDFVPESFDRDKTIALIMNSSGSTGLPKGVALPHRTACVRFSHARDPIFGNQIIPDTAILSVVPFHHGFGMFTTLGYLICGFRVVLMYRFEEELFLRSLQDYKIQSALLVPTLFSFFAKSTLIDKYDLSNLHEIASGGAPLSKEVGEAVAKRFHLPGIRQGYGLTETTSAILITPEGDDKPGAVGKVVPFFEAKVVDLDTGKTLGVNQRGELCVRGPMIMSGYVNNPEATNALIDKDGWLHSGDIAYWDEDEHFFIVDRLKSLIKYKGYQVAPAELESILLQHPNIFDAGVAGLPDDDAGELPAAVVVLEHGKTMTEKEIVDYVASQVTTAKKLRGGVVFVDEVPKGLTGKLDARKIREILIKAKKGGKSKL
Nuclear receptor subfamily 1 group I member 3 (Homo sapiens), sequence (Q14994 whole entry, looked up): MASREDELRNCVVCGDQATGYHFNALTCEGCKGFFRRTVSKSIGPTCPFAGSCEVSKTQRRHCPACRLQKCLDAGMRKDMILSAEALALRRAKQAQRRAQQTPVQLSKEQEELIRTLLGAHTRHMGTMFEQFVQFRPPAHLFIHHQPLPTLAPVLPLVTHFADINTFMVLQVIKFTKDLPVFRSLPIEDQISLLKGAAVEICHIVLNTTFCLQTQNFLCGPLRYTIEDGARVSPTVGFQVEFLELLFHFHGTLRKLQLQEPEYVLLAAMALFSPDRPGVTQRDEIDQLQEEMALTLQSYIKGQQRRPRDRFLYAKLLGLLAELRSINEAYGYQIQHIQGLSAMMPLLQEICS

O=C1CCCN1C1CCCCC1
not listed: [14] | [15] | [16]
inactive: all other assays above

CCCc1cc(C(N)=S)ccn1
not listed: [14] | [15] | [16]
inactive: all other assays above

OC(CCN1CCCCC1)(c1ccccc1)C1CC2C=CC1C2 (configuration not stated)
not listed: [1] | [12] | [13] | [16]
inactive: all other assays above

CC(=O)OC/C=C(\C)CC/C=C(\C)CCC=C(C)C
not listed: [5] | [14] | [15]
inactive: all other assays above

CCOC(=O)C(=O)OCC
not listed: [13] | [14] | [15] | [16]
inactive: all other assays above

Cc1cc2c(cc1S(N)(=O)=O)S(=O)(=O)CCC2
not listed: [14] | [15] | [16]
inactive: all other assays above

Cc1c(O)cccc1O
not listed: [14] | [15] | [16]
inactive: all other assays above

CC(C)c1cc2c(cc1S(=O)(=O)O)[C@@]1(C)CCC[C@@](C)(C(=O)O)[C@@H]1CC2
not listed: [1] | [14] | [15] | [16]
inactive: all other assays above

CCCCCCCCS(=O)(=O)Cl
not listed: [1] | [14] | [15]
inactive: all other assays above

COC(=O)CCSCCC(=O)OC
not listed: [1] | [14] | [15]
inactive: all other assays above
